Screening results: PubChem, National Center for Advancing Translational Sciences (NCATS)
TRPML1 inh: qHTS for Inhibitors of the Human Mucolipin Transient Receptor Potential 1 (TRPML1). 390,000 compounds, 0.02% hits. activity change, negative = inhibition, % (no concentration beside the values). AID 624415, 2012. Mucolipin-1 (Homo sapiens), Q9GZU1. TRPML1-inducible cells, Ca2+ dye fluorescence, FDSS; hits give low values; inhibition of EC80 agonist-evoked calcium signal; in the data active means activity change below about -50%; inconclusive means between about -30% and that limit;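 further: stimulus is agonist 54-4 at its EC80 concentration; on the % scale 0 is the no-effect control and ±100 the full control effect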
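Tet-induced TRPML1-DL cells loaded with Ca8 no-wash calcium dye were read kinetically on FDSS. Compound addition was followed by EC80 agonist 54-4 (4 uM final); inhibition was read over 110 s.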
TRPML1 agonist: qHTS for Agonists of the Human Mucolipin Transient Receptor Potential 1 (TRPML1). TRPML1-expressing cells, Ca2+ dye fluorescence, FDSS. AID 624414, 2012. Mucolipin-1 (Homo sapiens), Q9GZU1. activation, % (test concentration not listed). 410,000 compounds, 0.12% hits; in the data active means activation above about 50%; inconclusive means mostly about 30% to 49%; further: 0% is about no effect
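Kinetic FDSS Ca2+ read in Tet-induced TRPML1-DL cells (ABD Ca8 dye plus quencher, 45-90 min RT loading): baseline, then compound, then 110 s agonist window; EC80 agonist 54-4 at 4uM final added afterwards for a 110 s antagonist window.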
TRPV1 potentiator: HTS Assay for Compounds that Act as Potentiators of the Vanilloid Receptor 1. Transient receptor potential cation channel subfamily V member 1 (Homo sapiens), Q8NER1. TRPV1-expressing cells, Fluo-8 calcium influx, capsaicin EC20 potentiation. potentiation, % at 8.33 µM. 320,000 compounds, 0.02% hits. AID 540277, 2011; in the data active means potentiation above about 80%; inconclusive means between about 30% and that limit; further: 0% is about no effect
Target sequence (Q8NER1 whole entry, looked up): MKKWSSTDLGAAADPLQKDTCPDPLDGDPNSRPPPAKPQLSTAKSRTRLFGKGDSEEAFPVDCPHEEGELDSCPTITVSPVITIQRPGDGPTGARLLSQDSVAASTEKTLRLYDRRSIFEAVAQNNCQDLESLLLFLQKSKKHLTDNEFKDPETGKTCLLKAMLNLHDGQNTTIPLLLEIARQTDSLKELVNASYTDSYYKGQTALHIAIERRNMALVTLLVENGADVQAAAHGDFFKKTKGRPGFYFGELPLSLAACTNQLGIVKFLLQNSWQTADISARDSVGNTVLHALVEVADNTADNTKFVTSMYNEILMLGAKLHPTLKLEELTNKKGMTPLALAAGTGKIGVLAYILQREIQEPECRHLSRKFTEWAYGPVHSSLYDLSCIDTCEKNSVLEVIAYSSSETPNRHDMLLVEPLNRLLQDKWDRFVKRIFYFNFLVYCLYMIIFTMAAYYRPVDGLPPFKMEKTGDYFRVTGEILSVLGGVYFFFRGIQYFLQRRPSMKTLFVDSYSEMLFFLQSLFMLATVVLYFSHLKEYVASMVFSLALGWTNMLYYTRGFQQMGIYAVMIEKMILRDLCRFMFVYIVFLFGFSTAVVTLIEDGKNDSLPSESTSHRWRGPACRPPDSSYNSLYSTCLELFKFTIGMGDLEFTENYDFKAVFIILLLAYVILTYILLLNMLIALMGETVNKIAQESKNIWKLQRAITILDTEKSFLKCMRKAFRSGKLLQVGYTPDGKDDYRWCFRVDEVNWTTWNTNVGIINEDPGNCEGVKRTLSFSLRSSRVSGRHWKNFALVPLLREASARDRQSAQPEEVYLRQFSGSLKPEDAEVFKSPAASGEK
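Cells expressing TRPV1 were dye-loaded with Fluo-8 and read kinetically: 10 s baseline, 3 min after compound (agonist portion), then 2 min after EC20 capsaicin (allosteric enhancer portion). Calcium-bound dye fluorescence at 480/520 nm.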
TRPV1 ag: HTS Assay for Compounds that Act as Agonists of the Vanilloid Receptor 1; Transient receptor potential cation channel subfamily V member 1 (Homo sapiens), Q8NER1; activation, % at 8.33 µM; TRPV1-expressing cells, Fluo-8 calcium influx, agonist mode; 320,000 compounds, 0.19% hits; in the data active means activation above about 80%; inconclusive means between about 30% and that limit; further: 0% is about no effect
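Fluo-8 calcium influx in TRPV1-expressing cells, kinetic read (ex 480/em 520 nm). Compound added and read 3 min for agonist activity, followed by capsaicin at EC20 final and 2 min further read for enhancement.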
Starred values were filed as active, the others as inactive. An excerpt weighted towards active compounds, which were near 0.27% of everything screened.

For Cc1ccc(-n2nnnc2-c2cnc(N3CCCC3)nc2C(F)(F)F)cc1 the results were TRPML1 inh 4.9, TRPML1 agonist 11.2, TRPV1 potentiator -18.4 and TRPV1 ag 0.4.
For O=C(O)c1ccc(CSc2nc3ccccc3c(=O)n2-c2ccccc2)cc1 the results were TRPV1 potentiator -2.7 and TRPV1 ag 0.1.
For Cc1ccc(-n2nc(C)c3c(C)c(CCC(=O)NCc4ccccc4)c(C)nc32)cc1 the results were TRPML1 inh -14.6, TRPML1 agonist -0.3, TRPV1 potentiator 8.5 and TRPV1 ag 81.8*.
For CCOC(=O)[C@H]1[C@H]2COc3ccc(Br)cc3[C@@H]2N2C(=O)c3cc(Br)ccc3NC(=O)[C@@]12C the results were TRPML1 inh 2.1, TRPML1 agonist 0.7, TRPV1 potentiator 24.7 and TRPV1 ag 82.7*.
`COC(=O)c1ccc(C(=O)N2CCCC(Nc3ccc(C(C)C)cc3)C2)nc1` (centres undefined) gave TRPML1 inh 16.7, TRPML1 agonist 0.9, TRPV1 potentiator 1.9 and TRPV1 ag 82.8*.
`CCC(c1nnnn1Cc1cccs1)N1CCN(c2nc3ccccc3s2)CC1` (centres undefined) gave TRPML1 inh 3.3, TRPML1 agonist 13.2, TRPV1 potentiator 20.5 and TRPV1 ag 0.3.
`CCOC(=O)[C@H]1[C@H]2COc3ccc(OC)cc3[C@@H]2N2C(=O)c3cc(OC)c(OC)cc3NC(=O)[C@@]12C` gave TRPML1 inh -24.0, TRPML1 agonist 0.6, TRPV1 potentiator 6.6 and TRPV1 ag -1.4.
For CCN1C(=O)CC(N2CCN(c3ccc(C(=O)c4ccccc4)cc3)CC2)C1=O (centres undefined) the results were TRPML1 inh -0.9, TRPML1 agonist 1.3, TRPV1 potentiator inconclusive and TRPV1 ag -1.5.
For CCn1c(=O)cc(OCC(=O)NCc2ccco2)c2ccccc21 the results were TRPML1 inh 27.5, TRPML1 agonist -0.6, TRPV1 potentiator 7.2 and TRPV1 ag -3.5.
For COc1ccccc1C(=O)NC(=S)NNC(=O)c1sc2ccccc2c1Cl the results were TRPML1 inh 0.6, TRPML1 agonist 50.9*, TRPV1 potentiator -17.3 and TRPV1 ag 14.7.
CCCCc1ncc(CN2CCC(CC3CCCCO3)(C(=O)OCC)CC2)[nH]1 (centres undefined) was read as TRPML1 inh -17.0, TRPML1 agonist 0.3, TRPV1 potentiator 4.9 and TRPV1 ag -0.3.
`COCCn1c2nc(=O)n(-c3ccccc3)c(=O)c-2nc2ccccc21` gave TRPML1 inh -8.7 and TRPML1 agonist 58.9*.
For CN(C)C=Nc1nonc1-c1ccccc1 the results were TRPML1 inh -2.5, TRPML1 agonist -1.1, TRPV1 potentiator 1.7 and TRPV1 ag 1.6.
COCCNc1nc(C)cc(-c2cc(C(=O)Nc3ccccc3)on2)n1 was read as TRPML1 inh -13.8 and TRPML1 agonist -0.6.
`CN(C)c1ccc(/C=C2\SC(=S)N(Nc3ncc(C(F)(F)F)cc3Cl)C2=O)cc1` gave TRPML1 inh -4.0, TRPML1 agonist 52.8*, TRPV1 potentiator 24.2 and TRPV1 ag 19.6.
`CCN(CC)c1ccc(/C=C/c2nccc3ccccc23)cc1` gave TRPML1 agonist 63.6*.
For CCCCCCC[n+]1ccc(/C=C/c2c[nH]c3ccccc23)cc1 the results were TRPML1 agonist 63.3*.
`COc1ccc2c(c1)CCc1c(C(=O)N3CCOCC3)noc1-2` gave TRPML1 inh 9.7, TRPML1 agonist -0.7, TRPV1 potentiator -14.5 and TRPV1 ag 81.2*.
Screening CCOC(=O)C1(CC2CCCCO2)CCN(Cc2cc3ccccc3[nH]2)CC1 (centres undefined) returned TRPML1 inh 1.6, TRPML1 agonist 94.9*, TRPV1 potentiator -6.9 and TRPV1 ag inconclusive.
`CCc1ccccc1NC(=O)CN(C)C(=O)COC(=O)c1c(Cl)cccc1Cl` gave TRPML1 inh -19.8, TRPML1 agonist -0.1, TRPV1 potentiator 13.5 and TRPV1 ag -2.0.
